Measured values as given in PubChem BioAssay AID1159580 (chemical genetic matrix, 2015).
Screen size: about 5,500 compounds; about 2,000 (36%) were called active. Roughly 18% stayed inconclusive and do not appear here. Cut-off read from the data, not from the text of the source: active = normalized growth mostly below about 0.91 (no sharp cut-off); inconclusive = no clear call, values can overlap the other calls; inactive = mostly above about 0.92. The list shows a part of the results.

Experiment: chemical genetic growth profiling, strain panel (AID 1159580);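 note: tested at 20 µM; growth read once vehicle control cultures reached saturation at 30 °C; 1 = growth at the plate median or of vehicle wells; lower values mean less growth of the strain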
Conditions: growth OD

Measured: normalized growth

COc1cc([C@@H]2c3cc4c(c(O)c3C[C@H]3COC(=O)[C@@H]32)OCO4)cc(OC)c1OC
inactive: S. cerevisiae deletion strains, locus YJR043C, strain POL32, hits give low values 0.989 | S. cerevisiae deletion strains, locus YJR075W, strain HOC1, hits give low values 0.996 | S. cerevisiae deletion strains, locus YKL009W, strain mrt4, hits give low values 0.983 | S. cerevisiae deletion strains, locus YKL068W, hits give low values 0.979 | S. cerevisiae deletion strains, locus YKL085W, strain MDH1 (second series), hits give low values 0.973 | S. cerevisiae deletion strains, locus YKL085W, strain MDH1, hits give low values 0.973 | S. cerevisiae deletion strains, locus YKL160W, strain elf1, hits give low values 1 | S. cerevisiae deletion strains, locus YKL190W, strain CNB1, hits give low values 0.986 | S. cerevisiae deletion strains, locus YKR001C, strain vps1, hits give low values 1 | S. cerevisiae deletion strains, locus YKR026C, strain gcn3, hits give low values 0.985 | S. cerevisiae deletion strains, locus YKR091W, strain srl3, hits give low values 0.995 | S. cerevisiae deletion strains, locus YLL001W, strain dnm1, hits give low values 0.991 | S. cerevisiae deletion strains, locus YLL026W, hits give low values 0.993 | S. cerevisiae deletion strains, locus YLL041C, strain sdh2, hits give low values 0.99 | S. cerevisiae deletion strains, locus YLR027C, strain aat2, hits give low values 0.974 | S. cerevisiae deletion strains, locus YLR039C, strain RIC1, hits give low values 0.921 | S. cerevisiae deletion strains, locus YLR058C, strain SHM2, hits give low values 0.982 | S. cerevisiae deletion strains, locus YLR102C, strain apc9, hits give low values 0.976 | S. cerevisiae deletion strains, locus YLR221C, strain rsa3, hits give low values 0.959 | S. cerevisiae deletion strains, locus YLR258W, strain gsy2, hits give low values 1.01 | S. cerevisiae deletion strains, locus YLR262C, strain YPT6 (second series), hits give low values 0.989 | S. cerevisiae deletion strains, locus YLR262C, strain YPT6, hits give low values 0.907 | S. cerevisiae deletion strains, locus YLR268W, strain sec22, hits give low values 1.01 | S. cerevisiae deletion strains, locus YLR320W, strain mms22, hits give low values 0.963 | S. cerevisiae deletion strains, locus YLR330W, strain CHS5, hits give low values 0.981 | S. cerevisiae deletion strains, locus YLR342W, strain FKS1 (second series), hits give low values 0.971 | S. cerevisiae deletion strains, locus YLR342W, strain FKS1, hits give low values 0.983 | S. cerevisiae deletion strains, locus YLR357W, strain rsc2, hits give low values 0.999 | S. cerevisiae deletion strains, locus YLR370C, strain arc18, hits give low values 1 | S. cerevisiae deletion strains, locus YLR371W, strain rom2, hits give low values 0.946 | S. cerevisiae deletion strains, locus YLR384C, strain iki3, hits give low values 0.98 | S. cerevisiae deletion strains, locus YLR418C, strain cdc73, hits give low values 1.01 | S. cerevisiae deletion strains, locus YML016C, strain PPZ1, hits give low values 0.992 | S. cerevisiae deletion strains, locus YML032C, strain rad52, hits give low values 0.991 | S. cerevisiae deletion strains, locus YML120C, strain ndi1, hits give low values 0.998 | S. cerevisiae deletion strains, locus YML124C, strain tub3, hits give low values 0.988 | S. cerevisiae deletion strains, locus YMR058W, strain fet3, hits give low values 0.999 | S. cerevisiae deletion strains, locus YMR078C, strain ctf18, hits give low values 0.995 | S. cerevisiae deletion strains, locus YMR125W, strain sto1, hits give low values 0.986 | S. cerevisiae deletion strains, locus YMR129W, hits give low values 0.984 | S. cerevisiae deletion strains, locus YMR205C, strain PFK2, hits give low values 0.982 | S. cerevisiae deletion strains, locus YMR223W, strain ubp8, hits give low values 0.987 | S. cerevisiae deletion strains, locus YMR231W, strain pep5, hits give low values 0.991 | S. cerevisiae deletion strains, locus YMR263W, strain SAP30, hits give low values 1 | S. cerevisiae deletion strains, locus YMR307W, strain GAS1, hits give low values 1.02 | S. cerevisiae deletion strains, locus YNL067W, strain RPL9B, hits give low values 1.02 | S. cerevisiae deletion strains, locus YNL071W, strain lat1, hits give low values 1.01 | S. cerevisiae deletion strains, locus YNL128W, strain TEP1, hits give low values 0.989 | S. cerevisiae deletion strains, locus YNL153C, strain GIM3, hits give low values 1.03 | S. cerevisiae deletion strains, locus YNL209W, strain ssb2, hits give low values 1 | S. cerevisiae deletion strains, locus YNL233W, strain BNI4, hits give low values 1.04 | S. cerevisiae deletion strains, locus YNL248C, strain rpa49, hits give low values 0.984 | S. cerevisiae deletion strains, locus YNL250W, strain rad50, hits give low values 0.955 | S. cerevisiae deletion strains, locus YNL271C, strain bni1, hits give low values 0.973 | S. cerevisiae deletion strains, locus YNL298W, strain CLA4, hits give low values 0.976 | S. cerevisiae deletion strains, locus YNL307C, strain MCK1, hits give low values 0.992 | S. cerevisiae deletion strains, locus YNL322C, strain KRE1 (second series), hits give low values 1 | S. cerevisiae deletion strains, locus YNL322C, strain KRE1, hits give low values 0.979 | S. cerevisiae deletion strains, locus YNR049C, strain mso1, hits give low values 0.986 | S. cerevisiae deletion strains, locus YNR052C, strain pop2, hits give low values 0.975 | S. cerevisiae deletion strains, locus YOL006C, strain TOP1, hits give low values 1.08 | S. cerevisiae deletion strains, locus YOL012C, strain htz1 0.866 | S. cerevisiae deletion strains, locus YOL147C, strain pex11, hits give low values 0.985 | S. cerevisiae deletion strains, locus YOR001W, strain rrp6, hits give low values 0.957 | S. cerevisiae deletion strains, locus YOR061W, strain CKA2, hits give low values 0.986 | S. cerevisiae deletion strains, locus YOR069W, strain VPS5, hits give low values 0.992 | S. cerevisiae deletion strains, locus YOR070C, strain gyp1, hits give low values 0.987 | S. cerevisiae deletion strains, locus YOR080W, strain dia2, hits give low values 0.98 | S. cerevisiae deletion strains, locus YOR083W, strain WHI5, hits give low values 1.01 | S. cerevisiae deletion strains, locus YOR106W, strain vam3, hits give low values 1 | S. cerevisiae deletion strains, locus YOR136W, strain idh2, hits give low values 0.984 | S. cerevisiae deletion strains, locus YOR144C, strain elg1, hits give low values 0.984 | S. cerevisiae deletion strains, locus YOR184W, strain ser1, hits give low values 0.973 | S. cerevisiae deletion strains, locus YOR265W, strain rbl2, hits give low values 0.992 | S. cerevisiae deletion strains, locus YOR270C, strain vph1, hits give low values 0.98 | S. cerevisiae deletion strains, locus YOR290C, strain snf2, hits give low values 0.987 | S. cerevisiae deletion strains, locus YOR316C, strain cot1, hits give low values 0.983 | S. cerevisiae deletion strains, locus YPL051W, strain arl3, hits give low values 0.965 | S. cerevisiae deletion strains, locus YPL055C, strain LGE1, hits give low values 1.03 | S. cerevisiae deletion strains, locus YPL078C, strain atp4, hits give low values 1.01 | S. cerevisiae deletion strains, locus YPL106C, strain sse1, hits give low values 0.987 | S. cerevisiae deletion strains, locus YPL240C, strain hsp82, hits give low values 0.992 | S. cerevisiae deletion strains, locus YPL241C, strain CIN2, hits give low values 0.987 | S. cerevisiae deletion strains, locus YPR119W, strain clb2, hits give low values 0.979 | S. cerevisiae deletion strains, locus YPR141C, strain kar3, hits give low values 0.979 | S. cerevisiae deletion strains, locus YPR163C, strain tif3, hits give low values 0.97 | S. cerevisiae deletion strains, locus YPR167C, strain met16, hits give low values 0.971 | S. cerevisiae deletion strains, strain wtn01, hits give low values 1 | S. cerevisiae strains, strain wild type, hits give low values 0.99
